{"source": "PubChem BioAssay (NCI)", "note": "About 83,000 compounds went through this panel and 20% of them were active in at least one assay; those are over-represented in the sample as a whole.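 For each line, cells grew in 96-well plates with the test compound present at a single concentration for 48 hours.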 Activity calls are given as the source filed them. The calls were made as follows: active = growth percent below 10; inactive = the rest.", "data": [{"test_system": "SK-OV-3 ovarian", "experiment": "NCI-60 one-dose screen, 48 h (100 = growth as untreated, 0 = no growth, -100 = all killed)", "details": "10 µM unless noted", "values": [{"smiles": "Fc1ccc(C2=NN(c3ccccc3)C(c3sc(N(CCCl)CCCl)nc3Cl)C2)cc1", "note": "(configuration not stated)", "growth": "76.5% (inactive)"}, {"smiles": "CC[C@H](C)[C@H](NC(=O)Nc1ccccc1)C(=O)N(C)[C@H](C[C@@H](OC(C)=O)c1nc(C(=O)N[C@@H](Cc2ccccc2)C[C@H](C)C(=O)OC)cs1)C(C)C", "growth": "25.4% (inactive)"}, {"smiles": "c1ccc(CCN2CCCCC2Cc2ccccc2)cc1", "note": "(configuration not stated)", "growth": "106% (inactive)"}, {"smiles": "CC(=O)O[C@H]1CCC2(C)C(=CCC3C2CCC2(C)/C(=N/OC(=O)c4ccc(N(CCCl)CCCl)cc4)CCC32)C1", "note": "(some centres not stated)", "growth": "102% (inactive)"}, {"smiles": "O=[As]c1ccc(C(=O)c2ccc(Oc3ccccc3)cc2)cc1", "note": "(configuration not stated)", "growth": "-100% (active)"}, {"smiles": "O=[N+]([O-])c1cc([N+](=O)[O-])c(Cl)c(Cl)c1Cl", "growth": "101% (inactive)"}, {"smiles": "Cc1cc(NC(=O)NCCOc2ccc(N3C(N)=NC(N)=NC3(C)C)cc2Cl)ccc1S(=O)(=O)F", "growth": "55.4% (inactive)"}, {"smiles": "COc1ccc2c(c1)NC1=C(C(=O)OC1)C2c1cc(OC)c(OC)c(OC)c1", "note": "(configuration not stated)", "growth": "36.9% (inactive)"}, {"smiles": "C=CCc1ccc(OC(=O)Cc2ccccc2)c(OC)c1", "growth": "94.2% (inactive)"}, {"smiles": "CC(C)(O)/C=C/C(=O)[C@](C)(O)[C@H]1[C@H](O)C[C@@]2(C)[C@@H]3CC=C4[C@@H](C=C(O)C(=O)C4(C)C)[C@]3(C)C(=O)C[C@]12C", "growth": "5.63% (active)"}, {"smiles": "C[C@]12CCc3sc(-c4ccc(Cl)cc4)nc3C1=CC[C@@H]1[C@@H]2CC[C@]2(C)C(=O)CC[C@@H]12", "growth": "79.2% (inactive)"}, {"smiles": "C=CCC1(CC)C(=O)NC(=S)NC1=O", "growth": "97.1% (inactive)"}, {"smiles": "O=C(CF)N(O)c1ccc(/C=C/c2ccccc2)cc1", "growth": "65.6% (inactive)"}, {"smiles": "COc1ccc(/C=C(/C(=O)N2CCCC2)c2cc(OC)c(OC)c(OC)c2)cc1N", "growth": "28.7% (inactive)"}, {"smiles": "Nc1nc(N)c(-c2ccc(Cl)c(Cl)c2)c(/C=C/c2ccc(S(=O)(=O)F)cc2)n1", "growth": "97.2% (inactive)"}, {"smiles": "Nc1c(Br)cc([N+](=O)[O-])cc1[N+](=O)[O-]", "growth": "107% (inactive)"}, {"smiles": "Oc1ccc(O)c2c1C1(Cl)C(Cl)=C(Cl)C2(Cl)C1(Cl)Cl", "growth": "66.9% (inactive)"}, {"smiles": "CN(C)P1(N(C)C)=NP(N(C)C)(N(C)C)=NP(N(C)C)(N(C)C)=N1", "growth": "106% (inactive)"}, {"smiles": "CCCCNCCc1ccccn1", "growth": "119% (inactive)"}, {"smiles": "CNC(=O)Oc1cccc(OC)c1", "growth": "118% (inactive)"}, {"smiles": "C=C=[CH][Sn]([c]1ccccc1)([c]1ccccc1)[c]1ccccc1", "growth": "-57.1% (active)"}, {"smiles": "NC(=O)SCC(=O)Nc1ccc([As](=O)(O)O)cc1", "growth": "135% (inactive)"}, {"smiles": "C[C@]12CC[C@H]3[C@@H](C[C@@H]4N=C(c5ccc(O)cc5)S[C@@]45C[C@H](O)CC[C@]35C)[C@@H]1CC[C@@H]2O", "growth": "38.6% (inactive)"}, {"smiles": "COc1cc2c(cc1OC)CN(C)C(C)C2", "note": "(configuration not stated)", "growth": "103% (inactive)"}, {"smiles": "CC(C)C1c2ccc(O)cc2Oc2nc(N)c(C#N)c(N)c21", "note": "(configuration not stated)", "growth": "116% (inactive)"}, {"smiles": "c1ccc2nc(OCCN3CC3)ccc2c1", "growth": "96.7% (inactive)"}, {"smiles": "CC1(C)N=C(N)N=C(N)N1c1ccc(CNC(=O)Nc2ccc(S(=O)(=O)F)c(Cl)c2)c(Cl)c1", "growth": "42.9% (inactive)"}, {"smiles": "c1ccc(-c2ccc3ccccc3[o+]2)cc1", "growth": "89.4% (inactive)"}, {"smiles": "CSc1ccccc1NP1(=O)OCC(C)([N+](=O)[O-])CO1", "note": "(configuration not stated)", "growth": "98.2% (inactive)"}, {"smiles": "CC1COC(=O)C1", "note": "(configuration not stated)", "growth": "96.1% (inactive)"}, {"smiles": "C[CH2][Pb]([CH2]C)([CH2]C)[O]C(=O)COc1ccccc1", "growth": "4.72% (active)"}, {"smiles": "COc1ccc(/C=C\\c2cc(OC)c(OC)c(OC)c2)cc1N/C=C\\C(=O)c1c[nH]c2ccccc12", "growth": "12.9% (inactive)"}, {"smiles": "OC1(c2ccc(Cl)cc2Cl)c2ccccc2C2=NCCN21", "note": "(configuration not stated)", "growth": "89.5% (inactive)"}, {"smiles": "CC1(CF)NC(=O)NC1=O", "note": "(configuration not stated)", "growth": "109% (inactive)"}, {"smiles": "O=C(Nc1ccc(S(=O)(=O)F)cc1)Oc1ccccc1", "growth": "102% (inactive)"}]}, {"test_system": "IGROV1 ovarian", "experiment": "NCI-60 one-dose screen, 48 h (100 = growth as untreated, 0 = no growth, -100 = all killed)", "details": "10 µM", "values": [{"smiles": "Fc1ccc(C2=NN(c3ccccc3)C(c3sc(N(CCCl)CCCl)nc3Cl)C2)cc1", "note": "(configuration not stated)", "growth": "82.7% (inactive)"}, {"smiles": "CC[C@H](C)[C@H](NC(=O)Nc1ccccc1)C(=O)N(C)[C@H](C[C@@H](OC(C)=O)c1nc(C(=O)N[C@@H](Cc2ccccc2)C[C@H](C)C(=O)OC)cs1)C(C)C", "growth": "22.2% (inactive)"}, {"smiles": "c1ccc(CCN2CCCCC2Cc2ccccc2)cc1", "note": "(configuration not stated)", "growth": "92.5% (inactive)"}, {"smiles": "CC(=O)O[C@H]1CCC2(C)C(=CCC3C2CCC2(C)/C(=N/OC(=O)c4ccc(N(CCCl)CCCl)cc4)CCC32)C1", "note": "(some centres not stated)", "growth": "11.6% (inactive)"}, {"smiles": "O=C(N/N=C/c1ccc(N(CCCl)CCCl)cc1)c1cc(=O)[nH]c(=O)[nH]1", "growth": "83.9% (inactive)"}, {"smiles": "O=[As]c1ccc(C(=O)c2ccc(Oc3ccccc3)cc2)cc1", "note": "(configuration not stated)", "growth": "-54.1% (active)"}, {"smiles": "O=[N+]([O-])c1cc([N+](=O)[O-])c(Cl)c(Cl)c1Cl", "growth": "22% (inactive)"}, {"smiles": "Cc1cc(NC(=O)NCCOc2ccc(N3C(N)=NC(N)=NC3(C)C)cc2Cl)ccc1S(=O)(=O)F", "growth": "32.5% (inactive)"}, {"smiles": "COc1ccc2c(c1)NC1=C(C(=O)OC1)C2c1cc(OC)c(OC)c(OC)c1", "note": "(configuration not stated)", "growth": "12% (inactive)"}, {"smiles": "C=CCc1ccc(OC(=O)Cc2ccccc2)c(OC)c1", "growth": "99.8% (inactive)"}, {"smiles": "CC(C)(O)/C=C/C(=O)[C@](C)(O)[C@H]1[C@H](O)C[C@@]2(C)[C@@H]3CC=C4[C@@H](C=C(O)C(=O)C4(C)C)[C@]3(C)C(=O)C[C@]12C", "growth": "-70.3% (active)"}, {"smiles": "C[C@]12CCc3sc(-c4ccc(Cl)cc4)nc3C1=CC[C@@H]1[C@@H]2CC[C@]2(C)C(=O)CC[C@@H]12", "growth": "92.5% (inactive)"}, {"smiles": "C=CCC1(CC)C(=O)NC(=S)NC1=O", "growth": "107% (inactive)"}, {"smiles": "O=C(CF)N(O)c1ccc(/C=C/c2ccccc2)cc1", "growth": "40.8% (inactive)"}, {"smiles": "COc1ccc(/C=C(/C(=O)N2CCCC2)c2cc(OC)c(OC)c(OC)c2)cc1N", "growth": "51.4% (inactive)"}, {"smiles": "Nc1nc(N)c(-c2ccc(Cl)c(Cl)c2)c(/C=C/c2ccc(S(=O)(=O)F)cc2)n1", "growth": "89.3% (inactive)"}, {"smiles": "Oc1ccc(O)c2c1C1(Cl)C(Cl)=C(Cl)C2(Cl)C1(Cl)Cl", "growth": "38.3% (inactive)"}, {"smiles": "CN(C)P1(N(C)C)=NP(N(C)C)(N(C)C)=NP(N(C)C)(N(C)C)=N1", "growth": "95.4% (inactive)"}, {"smiles": "CCCCNCCc1ccccn1", "growth": "116% (inactive)"}, {"smiles": "CNC(=O)Oc1cccc(OC)c1", "growth": "118% (inactive)"}, {"smiles": "C=C=[CH][Sn]([c]1ccccc1)([c]1ccccc1)[c]1ccccc1", "growth": "-22.2% (active)"}, {"smiles": "NC(=O)SCC(=O)Nc1ccc([As](=O)(O)O)cc1", "growth": "65.5% (inactive)"}, {"smiles": "C[C@]12CC[C@H]3[C@@H](C[C@@H]4N=C(c5ccc(O)cc5)S[C@@]45C[C@H](O)CC[C@]35C)[C@@H]1CC[C@@H]2O", "growth": "80.7% (inactive)"}, {"smiles": "CC1(C)N=C(N)N=C(N)N1c1ccc(CCCCc2ccc(S(=O)(=O)F)cc2)cc1", "growth": "30.2% (inactive)"}, {"smiles": "Nc1c(Br)cc2c3c(cccc13)-c1ccccc1-2", "growth": "48.1% (inactive)"}, {"smiles": "COc1cc2c(cc1OC)CN(C)C(C)C2", "note": "(configuration not stated)", "growth": "111% (inactive)"}, {"smiles": "CC(C)C1c2ccc(O)cc2Oc2nc(N)c(C#N)c(N)c21", "note": "(configuration not stated)", "growth": "111% (inactive)"}, {"smiles": "c1ccc2nc(OCCN3CC3)ccc2c1", "growth": "35.1% (inactive)"}, {"smiles": "CC1(C)N=C(N)N=C(N)N1c1ccc(CNC(=O)Nc2ccc(S(=O)(=O)F)c(Cl)c2)c(Cl)c1", "growth": "30.6% (inactive)"}, {"smiles": "c1ccc(-c2ccc3ccccc3[o+]2)cc1", "growth": "82.7% (inactive)"}, {"smiles": "CSc1ccccc1NP1(=O)OCC(C)([N+](=O)[O-])CO1", "note": "(configuration not stated)", "growth": "119% (inactive)"}, {"smiles": "CC1COC(=O)C1", "note": "(configuration not stated)", "growth": "103% (inactive)"}, {"smiles": "C[CH2][Pb]([CH2]C)([CH2]C)[O]C(=O)COc1ccccc1", "growth": "2.01% (active)"}, {"smiles": "COc1ccc(/C=C\\c2cc(OC)c(OC)c(OC)c2)cc1N/C=C\\C(=O)c1c[nH]c2ccccc12", "growth": "21.8% (inactive)"}, {"smiles": "CCCC(C)(C)c1ccc2c(c1)OC(C)(C)[C@@H]1CC=C(C)C[C@@H]21", "growth": "95.7% (inactive)"}, {"smiles": "OC1(c2ccc(Cl)cc2Cl)c2ccccc2C2=NCCN21", "note": "(configuration not stated)", "growth": "78.9% (inactive)"}, {"smiles": "O=C(Nc1ccc(S(=O)(=O)F)cc1)Oc1ccccc1", "growth": "99.1% (inactive)"}]}]}
